High-throughput results (PubChem)
DT40 TDP1 no CPT: qHTS for Inhibitors of human tyrosyl-DNA phosphodiesterase 1 (TDP1): qHTS in cells in absence of CPT | Potency, µM (titrated, usually from 46.2 µM), usual class: inhibitors | hit rate 15% among 420,000 | DT40 Tdp1-/- hTDP1 cells, no CPT, ATP luminescence, 48 h | AID 686978, 2013; also: nearly all actives have a fitted effect of over 55% in size
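Compound effects on proliferation are scored in DT40 Tdp1-/-;hTDP1 cells in the absence of CPT. ATP levels (CellTiter-Glo luminescence) are recorded after a ≥48 hr, 37 °C incubation.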
HT1080 IDH1KD tx: HT-1080 IDH1 knockdown cell toxicity (counter line) | hit rate 2% among 360,000 | AID 686971 | Potency, µM (highest dose often 46.1 µM), actives largely listed as cytotoxic | HT-1080 IDH1 knockdown viability, ATP luminescence, 48 h
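Cytotoxicity counter-line: IDH1KD HT-1080, 48 h, CellTiter-Glo. Curves classed by r2, magnitude and activity.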
HT1080NT lethal: kills 2HG-producing HT-1080-NT fibrosarcoma cells | hit rate 1.6% among 360,000 | AID 686970 | Potency, µM (doses to about 46.1 µM), most hits filed as cytotoxic | HT-1080-NT fibrosarcoma viability, CellTiter-Glo ATP luminescence, 48 h;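 also: NT is the 2HG producing partner of a matched IDH1 knockdown line; nearly all actives have a fitted effect of over 55% in size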
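HT-1080-NT fibrosarcoma cells (2HG-overproducing), 750 cells/well in RPMI with 5% FBS, dosed after 2 h and incubated 48 h at 37C. CellTiter-Glo luminescence normalized to DMSO and no-cell wells; concentration-response curves fitted and classed.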
IL-1B inflam inh: blocks inflammasome-driven IL-1 beta release; THP-1 LPS/ATP IL-1B secretion, AlphaLISA, 16 h; active compounds read low; activity change, % at 57.5 µM; hit rate 4.7% among 360,000; AID 743279; in the data active = activity change below about -50%; inconclusive = mostly about -30% to -49%
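Secreted IL-1B measured by AlphaLISA bead assay after 16 h compound exposure of THP-1 cells; compounds (final up to 57.5 uM) added 1 h before LPS (250 ng/mL) and ATP (1.25 mM) stimulation; lower signal means less secretion.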
DT40 TDP1 CPT: DT40-hTDP1 cell growth loss with CPT. hit rate 12% among 420,000. Potency, µM (titrated, usually from 46.2 µM), hits mostly inhibitors. chicken DT40 Tdp1-/-;hTDP1 cells + 20 nM CPT, ATP luminescence, 48 h; also: nearly all actives have a fitted effect of over 55% in size
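Chicken DT40 Tdp1-/- cells stably complemented with human TDP1 were seeded at 400 cells/well in medium containing 20 nM camptothecin, exposed to pin-transferred compounds, and grown at 37 °C for at least 48 hr. Viability was read as ATP luminescence.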
Numbers stand for hits. A selection: hits, their analogues and other compounds. The true share with any hit is near 19%. Unless noted, calls follow the shape of the dose curve; as a rule, active = well fitted curve in the direction sought with a large enough effect; inconclusive = small, poorly fitted or top-dose-only effect, or another doubt; inactive = no such curve, though single readings can be large; an effect the other way counts as inactive or inconclusive.

Cc1cccnc1NC(=O)NC(=O)c1ccc(C(C)(C)C)s1 was read as DT40 TDP1 no CPT 16µM, HT1080 IDH1KD tx inactive, HT1080NT lethal inactive, IL-1B inflam inh inactive and DT40 TDP1 CPT inconclusive.
CN(C)N1C(N)=C(C#N)C(c2ccsc2)C2=C1CC(C)(C)CC2=O (centres undefined) was read as DT40 TDP1 no CPT inactive, HT1080 IDH1KD tx inactive, HT1080NT lethal inactive, IL-1B inflam inh inactive and DT40 TDP1 CPT inactive.
For COc1ccc(CN2CCCC(C(=O)Nc3cccc(-n4cnnn4)c3)C2)c(C)c1C (centres undefined) the results were DT40 TDP1 no CPT inconclusive, HT1080 IDH1KD tx inactive, HT1080NT lethal inactive, IL-1B inflam inh inactive and DT40 TDP1 CPT inconclusive.
`CCCN1Cc2cc(OC)ccc2-c2ccccc2S1(=O)=O` gave DT40 TDP1 no CPT inactive, HT1080 IDH1KD tx inactive, HT1080NT lethal inactive, IL-1B inflam inh inactive and DT40 TDP1 CPT inactive.
CCOC(=O)c1c(C)[nH]c(C(=O)COC(=O)/C=C/c2ccc(OCC#N)c(OC)c2)c1C was read as DT40 TDP1 no CPT inactive, HT1080 IDH1KD tx inactive, HT1080NT lethal inactive, IL-1B inflam inh inactive and DT40 TDP1 CPT inactive.
C=CCONC(=O)c1cc(OCC(F)(F)F)ccc1OCC(F)(F)F was read as DT40 TDP1 no CPT inactive, HT1080 IDH1KD tx inactive, HT1080NT lethal inactive, IL-1B inflam inh inactive and DT40 TDP1 CPT inactive.
Screening O=C(NC1CCCCC1)C(C1CC1)n1c(=O)c(-c2cc3ccccc3[nH]2)nc2ccccc21 (centres undefined) returned DT40 TDP1 no CPT inconclusive, HT1080 IDH1KD tx inactive, HT1080NT lethal inconclusive, IL-1B inflam inh inactive and DT40 TDP1 CPT inconclusive.
`COCCNC(=O)C(c1ccncc1)N(Cc1ccccc1)C(=O)Cn1nnc2ccccc21` (centres undefined) gave DT40 TDP1 no CPT inactive, HT1080 IDH1KD tx inactive, HT1080NT lethal inactive, IL-1B inflam inh inactive and DT40 TDP1 CPT inactive.
CC(C(=O)c1ccc(-c2ccccc2)cc1)[n+]1cccc(C(N)=O)c1 (centres undefined) was read as DT40 TDP1 no CPT inactive, HT1080 IDH1KD tx inactive, HT1080NT lethal inactive, IL-1B inflam inh inactive and DT40 TDP1 CPT inactive.
For COC(=O)c1sc(NC(=O)OCc2ccccc2)nc1CCNC(=O)OC(C)(C)C the results were DT40 TDP1 no CPT inconclusive, HT1080 IDH1KD tx inactive, HT1080NT lethal inactive, IL-1B inflam inh inactive and DT40 TDP1 CPT inconclusive.
Screening Cc1c(C(=O)N2CCN(Cc3ccc4c(c3)OCO4)CC2)sc2ncnc(N3CCN(c4ccccc4F)CC3)c12 returned DT40 TDP1 no CPT 8.2µM, HT1080 IDH1KD tx 18µM, HT1080NT lethal inconclusive, IL-1B inflam inh inconclusive and DT40 TDP1 CPT 18µM.
`COc1ccc(Cl)cc1NC(=O)CN(C)CC(=O)Nc1cccc(S(=O)(=O)N2CCCC2)c1` gave DT40 TDP1 no CPT inconclusive, HT1080 IDH1KD tx inactive, HT1080NT lethal inactive, IL-1B inflam inh inconclusive and DT40 TDP1 CPT 23µM.
Screening COC(=O)c1c(NC(=O)c2ccc(C)o2)sc2c1CCCCC2 returned DT40 TDP1 no CPT inconclusive, HT1080 IDH1KD tx inactive, HT1080NT lethal inactive, IL-1B inflam inh inconclusive and DT40 TDP1 CPT inconclusive.
Screening O=C(NC1CCCCC1)C(c1ccco1)N(CCc1ccccc1)C(=O)C(F)(F)F (centres undefined) returned DT40 TDP1 no CPT 23.1µM, HT1080 IDH1KD tx inactive, HT1080NT lethal inactive, IL-1B inflam inh inactive and DT40 TDP1 CPT 23.1µM.
`COCc1cc(=O)[nH]c(N2CCN(Cc3ccc4c(c3)OCO4)CC2)n1` gave DT40 TDP1 no CPT inactive, HT1080 IDH1KD tx inactive, HT1080NT lethal inactive, IL-1B inflam inh inactive and DT40 TDP1 CPT inactive.
COc1ccc(-c2nc(NC(=O)c3[nH]c(C)c(C(C)=O)c3C)sc2C)cc1 was read as DT40 TDP1 no CPT inconclusive, HT1080 IDH1KD tx inconclusive, HT1080NT lethal inconclusive, IL-1B inflam inh -81.8 and DT40 TDP1 CPT inconclusive.
`COc1ccc(Cl)cc1NC(=O)CCCS(=O)(=O)c1nc(-c2ccc(OC)c(OC)c2)cc(C(F)(F)F)n1` gave DT40 TDP1 no CPT 2.06µM and DT40 TDP1 CPT 1.46µM.
Screening COc1cc2c(=O)c(C(=O)c3ccc(C)c(C)c3)cn(Cc3ccc(F)cc3)c2cc1OC returned DT40 TDP1 no CPT 18.4µM and DT40 TDP1 CPT 10.3µM.
Screening Cc1nc2ccc(NS(=O)(=O)c3ccc4c(c3)OCCO4)cc2s1 returned DT40 TDP1 no CPT 1.5µM, HT1080 IDH1KD tx inactive, HT1080NT lethal inactive, IL-1B inflam inh inactive and DT40 TDP1 CPT 1.8µM.
CC(NC(=O)C1CCC(CNS(=O)(=O)c2ccc3c(c2)C(C)(C)C(=O)N3C)CC1)c1ccccc1 (centres undefined) was read as DT40 TDP1 no CPT inactive, HT1080 IDH1KD tx inactive, HT1080NT lethal inactive, IL-1B inflam inh inactive and DT40 TDP1 CPT inactive.
For OCCOCCNc1ncnc2nc[nH]c12 the results were DT40 TDP1 no CPT inactive, HT1080 IDH1KD tx inactive, HT1080NT lethal inactive, IL-1B inflam inh inactive and DT40 TDP1 CPT inactive.
For O=C(NCc1ccccn1)c1cccs1 the results were DT40 TDP1 no CPT inactive, HT1080 IDH1KD tx inactive, HT1080NT lethal inactive, IL-1B inflam inh inactive and DT40 TDP1 CPT inactive.
For CCOc1cc(C(=O)OCc2cc(=O)n3nc(C4CC4)sc3n2)cc(OCC)c1OCC the results were DT40 TDP1 no CPT 21µM and DT40 TDP1 CPT inconclusive.
Screening O=C(CCc1nc(-c2ccccc2F)no1)NCCN1CCN(Cc2ccccc2)CC1 returned DT40 TDP1 no CPT inconclusive, HT1080 IDH1KD tx inactive, HT1080NT lethal inactive, IL-1B inflam inh inactive and DT40 TDP1 CPT 18.4µM.
Screening COc1ccc(C2=NOC(C(=O)NC(C)C)C2)cc1 (centres undefined) returned DT40 TDP1 no CPT inactive, HT1080 IDH1KD tx inactive, HT1080NT lethal inactive, IL-1B inflam inh inactive and DT40 TDP1 CPT inactive.
COCCNC(=O)C1(C)CCCN(Cc2noc(-c3ccccc3OC)n2)C1 (centres undefined) was read as DT40 TDP1 no CPT inconclusive, HT1080 IDH1KD tx inactive, HT1080NT lethal inconclusive, IL-1B inflam inh inactive and DT40 TDP1 CPT inconclusive.
CCOc1ccc(N2C(=O)Nc3ccccc3C2(O)C(=O)N2CCN(c3ccccn3)CC2)cc1 (centres undefined) was read as DT40 TDP1 no CPT inactive, HT1080 IDH1KD tx inactive, HT1080NT lethal inactive, IL-1B inflam inh inactive and DT40 TDP1 CPT inconclusive.
Screening O=C(O)/C=C/c1cn(-c2ccccc2)nc1-c1ccccc1 returned DT40 TDP1 no CPT inactive, HT1080 IDH1KD tx inactive, HT1080NT lethal inactive, IL-1B inflam inh inactive and DT40 TDP1 CPT inactive.
For CC(=O)c1sc2c(c1C)c(=O)n(-c1ccc(Cl)cc1)c(=O)n2Cc1cc(=O)n2cc(Cl)ccc2n1 the results were DT40 TDP1 no CPT inactive and DT40 TDP1 CPT inactive.
`COc1ccc(-c2noc(CSc3nnc(-c4ccncc4)n3-c3ccccc3)n2)cc1` gave DT40 TDP1 no CPT 23µM and DT40 TDP1 CPT 16µM.
`Cc1cccc2[nH]c(CCNC(=O)C3CCC(=O)N(CCc4cccc(F)c4)C3)nc12` (centres undefined) gave DT40 TDP1 no CPT inactive, HT1080 IDH1KD tx inactive, HT1080NT lethal inactive, IL-1B inflam inh inactive and DT40 TDP1 CPT inactive.
For Cc1ccc(NC(=O)CCNCc2ccco2)cc1S(=O)(=O)N(C)C the results were DT40 TDP1 no CPT inactive, HT1080 IDH1KD tx inactive, HT1080NT lethal inactive, IL-1B inflam inh inactive and DT40 TDP1 CPT inactive.
For CCOC(=O)c1ccc(CC(=O)c2ccc(O)cc2O)o1 the results were DT40 TDP1 no CPT 13µM, HT1080 IDH1KD tx inactive, HT1080NT lethal inactive, IL-1B inflam inh inactive and DT40 TDP1 CPT inconclusive.
CN(C)c1ccnc2sc3c(NCC(O)CO)ncnc3c12 (centres undefined) was read as DT40 TDP1 no CPT inconclusive, HT1080 IDH1KD tx inactive, HT1080NT lethal inactive, IL-1B inflam inh inactive and DT40 TDP1 CPT inactive.
